Screening data from PubChem BioAssay.
ROS inducer: raises reactive oxygen species in U2OS cancer cells | U2OS ROS induction, H2DCF-DA fluorescence | ROS induction (% of piperlongumine), % at 10 µM | 2% of 46,000 active | AID 624156; in the data active = ROS induction above about 79%, passing the limit was not always enough;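 note: 0% = DMSO vehicle median and 100% = reference compound median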
An asterisk follows results filed as active. The full list was thinned out, with hits kept by preference.

SMILES	ROS inducer
COC(=O)c1c(C)nc(C)c(C(=O)OC)c1-c1csc(S(=O)(=O)Nc2ccc(OC)cc2)c1	29
COc1ccc(-c2nnc(-c3ccc(S(=O)(=O)c4ccccc4)cc3)o2)cc1OC	126*
C1CCN(C2=NCCS2)CC1	-9
CN(C)/C=N/c1nnc(SCC(=O)Nc2cc(Cl)cc(Cl)c2)s1	-7
COc1cccc(NC(=O)CSc2ncnc3ccccc23)c1	-3
C=C1C(=O)O[C@@H]2C[C@H](C)[C@@H]3CC(=O)C(C)=C3C[C@H]12	93*
Cc1cc(C(=O)Nc2cccc3c2O[C@@H](CN(C)Cc2ccc(Oc4ccccc4)cc2)[C@H](C)CN([C@@H](C)CO)C3=O)n(C)n1	117*
C=CCNC(=O)[C@H]1[C@@H]2C(=O)O[C@@H](c3ccccc3)[C@@H](c3ccccc3)N2[C@@H](c2ccccc2OCCO)[C@]12C(=O)N(C(=O)OCCOC)c1ccc(C#CC3=CCCCC3)cc12	177*
CC(Sc1ncnc2sc3c(c12)CCCC3)C(=O)O (configuration not stated)	1
O=C(NCc1ccccc1)c1cc2c(s1)CS(=O)(=O)C2	-4
CCCCn1c(SCC(=O)NCc2ccccc2)nc2c(sc3ccccc32)c1=O	3
Cc1ccc(S[C@]2(C(=O)NC(C)C)CC(=O)N(C(C)C)[C@@H]2c2ccc(CO)cc2I)cc1	176*
COC(=O)c1cc(O)cc(OC)c1C(=O)c1c(O)cc(C)cc1O	94*
CC(C(=O)O)n1cnc2scc(-c3ccc(Cl)cc3)c2c1=O (configuration not stated)	-12
Cn1ccnc1Sc1cnc(SCc2ccc(Cl)cc2)nc1-c1ccccc1	7
Cc1cc(C(=O)Nc2cccc3c2O[C@H](CN(C)Cc2ccc(Oc4ccccc4)cc2)[C@H](C)CN([C@H](C)CO)C3=O)n(C)n1	18
Cc1cc(C)c2c(n1)sc1c(=O)n(Cc3ccccc3Cl)nnc12	81*
O=C(N=CNC(=O)c1cccnc1)c1cccnc1	34
C[C@H](CO)N1C[C@H](C)[C@H](CN(C)Cc2ccc(C(=O)Nc3ccccc3N)cc2)Oc2c(NC(=O)Nc3ccc(F)cc3)cccc2C1=O	3
CCC(Sc1nnc2c3ccccc3n(CC)c2n1)C(=O)NC(C)c1ccccc1 (configuration not stated)	18
CN(C(=O)CSc1nncn2c1cc1sccc12)c1ccccc1	-2
COc1ccc(NC(=O)Nc2cccc3c2O[C@@H](CN(C)Cc2ccc(Cl)c(Cl)c2)[C@H](C)CN([C@@H](C)CO)C3=O)cc1	96*
CC(=C1C(=O)c2ccccc2C1=O)N1CCC(C(N)=O)CC1	-21
C=C(CO)C(=O)O[C@H]1C[C@@]23O[C@@H]2CC/C(=C/[C@H]2OC(=O)C(=C)[C@H]12)CO[C@@H]3O	55
O=C(NC1CCCCNC1=O)c1cnn(-c2ccccc2)c1C(F)(F)F (configuration not stated)	-11
SMILES	ROS inducer
CCC(C)OC(=O)C(C)Oc1ccc2c3c(c(=O)oc2c1)CCC3 (configuration not stated)	14
O=C(c1ccc(Cl)cc1)N1CCN(c2ccc([N+](=O)[O-])c(NCc3ccccn3)c2)CC1	5
O=C(NCc1ccc(N2CCOCC2)cc1)c1cc(F)cc2c1OCOC2	2
CCc1ccc(-c2cc(C(=O)OC)c3ccccc3n2)cc1	8
CC(C)(C)C1CC=C2[C@H](C1)[C@@H](c1ccsc1)C(C#N)=C(N)C2(C#N)C#N (some centres not stated)	25
C[C@@H]1CCCCO[C@H](CN(C)C(=O)Nc2cccc3ccccc23)[C@@H](C)CN([C@H](C)CO)C(=O)c2cc(NS(=O)(=O)c3ccc(F)cc3)ccc2O1	54
C[C@@H]1CN([C@H](C)CO)C(=O)CCCn2cc(nn2)CO[C@@H]1CN(C)S(=O)(=O)c1cccs1	89*
Cc1ccc(CSCc2ccc(C(=O)NCCc3ccccc3)o2)cc1	-2
C[C@@H]1CN([C@@H](C)CO)C(=O)c2cccc(NC(=O)CCCCCC(=O)Nc3ccccc3N)c2O[C@@H]1CN(C)Cc1ccc(C(F)(F)F)cc1	42
C[C@H](CO)N1C[C@H](C)[C@@H](CN(C)S(=O)(=O)c2cccs2)OCc2cn(nn2)CCCC1=O	-26
COC(=O)c1ccc2c(=O)n(-c3ccc(F)c(Cl)c3)c(SCC(=O)C(C)(C)C)nc2c1	53
CCOC(=O)c1cc(-c2ccccc2)sc1NC(=O)CCN1CCN(CC)CC1	53
Cc1cc2nc(Sc3c([N+](=O)[O-])nc(C)n3Cc3ccccc3)[nH]c2cc1C	17
C[C@H]1CN([C@@H](C)CO)C(=O)Cc2cc(NC(=O)Cc3ccccc3)ccc2O[C@H]1CN(C)Cc1ccc(Oc2ccccc2)cc1	64
N#CCc1nc(-c2ccc(Cl)c(Cl)c2)cs1	18
C=CCn1c(=O)c2c(nc3n2CCN3c2ccc(F)cc2)n(C)c1=O	48
COc1ccc(NC(=O)COc2ccccc2OC)cc1OC	-1
COc1ccc(-c2nnc3c4ccccc4c(C)nn23)cc1S(=O)(=O)N1CCCCC1	23
CC1=CN2C(=N)/C(=C/c3cc(C)n(Cc4ccccc4)c3C)C(=O)N=C2S1	13
